Data: PubChem BioAssay (NCATS)
Inconclusive results are not listed. Where a call stands in place of a potency, no number is given. Calls of active or inactive are those of the source. Unless noted, calls follow the shape of the dose curve; as a rule, active = well fitted curve in the direction sought with a large enough effect; inconclusive = small, poorly fitted or top-dose-only effect, or another doubt; inactive = no such curve, though single readings can be large; an effect the other way counts as inactive or inconclusive.

Assays:
[1] = biological target: Tumor susceptibility gene 101 protein (Homo sapiens) (UniProt Q99816); assay: qHTS Validation Assay for Iinhibitors of HIV-1 Budding by Blocking the Interaction of PTAP/TSG101 (AID 485342; calls by dose curve); conditions: TSG101-PTAP binding, fluorescence polarization, 4-point titration; series mostly up to 115 µM
Sequence of Tumor susceptibility gene 101 protein (Homo sapiens) (Q99816 whole entry, looked up, the tested form may be a part): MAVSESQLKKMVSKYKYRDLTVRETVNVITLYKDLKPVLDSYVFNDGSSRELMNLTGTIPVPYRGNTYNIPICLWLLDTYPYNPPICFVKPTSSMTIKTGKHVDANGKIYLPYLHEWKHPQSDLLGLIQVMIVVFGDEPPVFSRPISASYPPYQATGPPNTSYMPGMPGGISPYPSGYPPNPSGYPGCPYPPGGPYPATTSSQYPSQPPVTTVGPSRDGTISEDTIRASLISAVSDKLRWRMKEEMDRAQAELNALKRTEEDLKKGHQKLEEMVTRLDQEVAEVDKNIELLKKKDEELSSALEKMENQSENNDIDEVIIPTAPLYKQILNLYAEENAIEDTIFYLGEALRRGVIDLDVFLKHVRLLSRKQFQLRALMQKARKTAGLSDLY
In short: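 Tsg101 binding domain (10 uM) with FITC-labeled PTAP peptide (50 nM) in HEPES pH 7.5 buffer, 20 min at r.t. with compounds. Binding measured by fluorescence polarization.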

[2] = biological target: Beta-2 adrenergic receptor (Homo sapiens) (UniProt P07550); assay: qHTS validation assay of beta-arrestin-biased ligands of beta2-adrenergic receptor (AID 485366); conditions: cell-based beta-arrestin recruitment to ADRB2, qHTS; series mostly up to 46.1 µM
Sequence of Beta-2 adrenergic receptor (Homo sapiens) (P07550 whole entry, looked up): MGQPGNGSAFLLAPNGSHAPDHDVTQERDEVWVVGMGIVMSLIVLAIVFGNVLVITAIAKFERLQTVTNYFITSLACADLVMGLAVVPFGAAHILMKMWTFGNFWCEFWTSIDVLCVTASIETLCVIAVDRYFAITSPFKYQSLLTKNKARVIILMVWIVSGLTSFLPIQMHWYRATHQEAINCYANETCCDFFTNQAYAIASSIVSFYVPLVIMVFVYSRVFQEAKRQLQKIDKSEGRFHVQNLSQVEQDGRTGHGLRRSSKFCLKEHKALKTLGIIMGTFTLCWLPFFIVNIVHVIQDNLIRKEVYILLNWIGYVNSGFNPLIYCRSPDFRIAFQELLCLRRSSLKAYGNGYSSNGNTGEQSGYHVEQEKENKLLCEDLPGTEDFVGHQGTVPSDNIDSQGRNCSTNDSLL
In short: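 Agonist activity is measured as luciferase luminescence downstream of beta-arrestin recruitment to recombinant beta2-AR in Tango cells. Exposure lasts 18 hr at 37 degrees C, and curves are categorized by r2, response size and activity.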

[3] = biological target: Thioredoxin reductase 1, cytoplasmic (Rattus norvegicus) (UniProt O89049); assay: qHTS Assay for Substrates of Mammalian Selenoprotein Thioredoxin Reductase 1 (TrxR1) (AID 488772); conditions: purified TrxR1, NADPH consumption substrate assay; series mostly up to 57.1 µM;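 also: a drop in NADPH fluorescence below the no-compound background marks a TrxR1 substrate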
Sequence of Thioredoxin reductase 1, cytoplasmic (Rattus norvegicus) (O89049 whole entry, looked up): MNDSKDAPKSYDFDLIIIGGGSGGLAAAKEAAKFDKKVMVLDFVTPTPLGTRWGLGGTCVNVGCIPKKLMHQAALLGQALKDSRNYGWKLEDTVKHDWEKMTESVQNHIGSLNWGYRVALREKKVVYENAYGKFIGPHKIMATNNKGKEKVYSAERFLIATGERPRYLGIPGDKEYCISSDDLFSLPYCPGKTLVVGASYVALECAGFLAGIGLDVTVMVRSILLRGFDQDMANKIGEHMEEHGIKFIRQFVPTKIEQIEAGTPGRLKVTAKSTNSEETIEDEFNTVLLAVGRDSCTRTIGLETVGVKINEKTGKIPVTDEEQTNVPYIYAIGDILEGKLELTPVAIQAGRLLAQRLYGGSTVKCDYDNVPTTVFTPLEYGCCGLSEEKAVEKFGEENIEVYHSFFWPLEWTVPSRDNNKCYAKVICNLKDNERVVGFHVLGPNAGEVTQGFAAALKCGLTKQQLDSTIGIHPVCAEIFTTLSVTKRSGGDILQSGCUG
In short: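 In this dual-purpose format, potential substrates are identified from the first fluorescence read after selenite addition, not from the 8-minute delta. Rat enzyme is preincubated with NADPH and then with compound at ~22 deg C.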

[4] = biological target: Thioredoxin reductase 1, cytoplasmic (Rattus norvegicus) (UniProt O89049); assay: qHTS Assay for Inhibitors of Mammalian Selenoprotein Thioredoxin Reductase 1 (TrxR1) (AID 488773); conditions: purified TrxR1 enzyme activity; Potency: inhibition; series mostly up to 57.1 µM; also: nearly all actives have a fitted effect of over 40% in size; also: potency is read from the fitted curve at half-maximal effect
In short: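 Inhibition is scored from the loss of NADPH fluorescence between first and last reads of an 8-min kinetic run. Selenite (400 uM) was the substrate, added after 15 min compound preincubation at room temperature.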

[5] = biological target: ATP-dependent 6-phosphofructokinase (Trypanosoma brucei brucei) (UniProt O15648); assay: qHTS Validation Assay to Find Inhibitors of T. brucei phosphofructokinase (AID 485368); also: potency is read from the fitted curve at half-maximal effect; conditions: T. brucei PFK enzyme assay, qHTS 7-point titration; series mostly up to 57.5 µM
Sequence of ATP-dependent 6-phosphofructokinase (Trypanosoma brucei brucei) (O15648 whole entry, looked up): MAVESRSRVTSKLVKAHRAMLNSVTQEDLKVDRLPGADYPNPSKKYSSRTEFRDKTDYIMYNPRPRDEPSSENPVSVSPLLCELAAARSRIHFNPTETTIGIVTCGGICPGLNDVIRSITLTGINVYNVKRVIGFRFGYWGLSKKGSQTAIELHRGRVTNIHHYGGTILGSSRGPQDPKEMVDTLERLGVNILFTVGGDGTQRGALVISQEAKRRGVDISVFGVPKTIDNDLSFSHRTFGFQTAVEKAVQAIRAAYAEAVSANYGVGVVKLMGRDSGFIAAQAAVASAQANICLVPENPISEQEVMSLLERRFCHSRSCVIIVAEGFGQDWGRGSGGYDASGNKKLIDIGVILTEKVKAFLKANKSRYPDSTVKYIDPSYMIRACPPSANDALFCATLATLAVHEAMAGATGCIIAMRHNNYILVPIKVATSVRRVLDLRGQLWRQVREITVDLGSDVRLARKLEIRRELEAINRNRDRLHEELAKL
In short: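 Inhibition derived from concentration-response curves of luminescence, ranked by r2, response size and curve class; the underlying reaction used 1.25 nM PFK, 0.1 mM ATP and 0.5 mM F6P, 45 min, room temperature.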

[6] = biological target: Chromobox protein homolog 1 (Homo sapiens) (UniProt P83916); assay: qHTS Validation Assay for Inhibitors of HP1-beta Chromodomain Interactions with Methylated Histone Tails (AID 488953); conditions: HP1-beta chromodomain / methylated histone peptide binding assay; series mostly up to 114 µM; also: nearly all actives have a fitted effect of over 50% in size; also: potency is read from the fitted curve at half-maximal effect
Sequence of Chromobox protein homolog 1 (Homo sapiens) (P83916 whole entry, looked up): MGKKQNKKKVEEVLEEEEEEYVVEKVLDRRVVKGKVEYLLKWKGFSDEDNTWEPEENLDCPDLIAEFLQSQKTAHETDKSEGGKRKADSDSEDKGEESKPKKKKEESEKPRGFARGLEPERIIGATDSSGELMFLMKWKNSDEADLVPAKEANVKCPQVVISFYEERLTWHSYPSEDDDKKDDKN
In short: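 Disruption of preformed HP1-beta:H3K9me3 peptide complexes (both 50 nM, PBS pH 7.4 with 0.01% Tween-20) is measured by AlphaScreen after 30 min compound exposure at room temperature, using streptavidin donor and nickel chelate acceptor beads at 10 ug/mL final.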

[7] = qHTS Validation Assay to Find Inhibitors of Chronic Active B-Cell Receptor Signaling (AID 485345; active = well fitted curve in the direction sought with a large enough effect in the main read-out, with a control signal flat, not every such curve was filed as active); conditions: ABC-DLBCL cells, chronic BCR signaling reporter, CBG luciferase; series mostly up to 46.1 µM
In short: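 Read-out: ratio of filter-corrected green (IkappaBalpha fusion) to red (native) luciferase signal in doxycycline-induced TMD8 cells after 4 h at 37C. Titration spanned 46 uM–3 nM; Data were normalised to basal cells and 10 uM MG-132 wells.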

[8] = Quantitative high throughput screen for delayed death inhibitors of the malarial parasite plastid, 96 hour incubation (AID 488745); conditions: Plasmodium falciparum growth; series mostly up to 28.7 µM; also: nearly all actives have a fitted effect of over 70% in size; also: potency is read from the fitted curve at half-maximal effect
In short: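 Readout is firefly luciferase luminescence from an integrated reporter in P. falciparum; lower signal marks inhibited growth. Cultures at 2% hematocrit and 0.1% parasitemia were treated with compound across two generations (96 h, 37 C, 5% CO2).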

[9] = Quantitative high throughput screen for delayed death inhibitors of the malarial parasite plastid, 48 hour incubation (AID 488752); conditions: Plasmodium falciparum growth; series mostly up to 28.7 µM; also: nearly all actives have a fitted effect of over 65% in size; also: potency is read from the fitted curve at half-maximal effect
In short: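 First, compound was pinned into RPMI 1640 medium containing 0.5% Albumax. Next, reporter-parasite-infected erythrocytes were added to 2% hematocrit and 0.1% parasitemia. After 48 h at 37 C under 5% CO2, luciferase detection reagent was added and luminescence read.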

[10] = biological target: Flap endonuclease 1 (Homo sapiens) (UniProt P39748); assay: qHTS Validation Assay for the Inhibitors of Human Flap endonuclease 1 (FEN1) (AID 488816); conditions: FEN1 nuclease activity, fluorogenic DNA substrate; series mostly up to 57.1 µM; also: potency is read from the fitted curve at half-maximal effect
Sequence of Flap endonuclease 1 (Homo sapiens) (P39748 whole entry, looked up): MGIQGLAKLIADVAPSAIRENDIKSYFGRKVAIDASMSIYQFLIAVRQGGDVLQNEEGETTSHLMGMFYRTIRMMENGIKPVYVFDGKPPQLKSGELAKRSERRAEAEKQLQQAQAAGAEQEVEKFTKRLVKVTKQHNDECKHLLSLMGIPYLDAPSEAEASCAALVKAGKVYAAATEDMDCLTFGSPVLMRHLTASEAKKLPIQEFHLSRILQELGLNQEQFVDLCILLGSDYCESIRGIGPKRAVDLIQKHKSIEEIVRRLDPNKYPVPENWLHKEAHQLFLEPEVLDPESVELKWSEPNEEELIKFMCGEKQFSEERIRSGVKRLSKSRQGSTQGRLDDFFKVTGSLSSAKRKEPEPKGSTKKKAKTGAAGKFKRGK
In short: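 qHTS format: compounds and 10 nM FEN1 incubated 15 min at room temperature before adding 50 nM substrate. Cleavage followed by reads at 0 and 15 min; normalized data fitted to a four-parameter Hill curve.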

| SMILES | outcome [1] | outcome [2] | outcome [3] | Potency [4] | Potency [5] | Potency [6] | outcome [7] | Potency [8] | Potency [9] | Potency [10] |
| --- | --- | --- | --- | --- | --- | --- | --- | --- | --- | --- |
| COc1cc2nc(N3CCCN(C)CC3)nc(NC3CCN(Cc4ccccc4)CC3)c2cc1OC | inactive | inactive | inactive | inactive | – | – | – | – | – | – |
| CCN(CC)CCn1c(=O)c(Cc2ccc(OC)cc2)nc2ccccc21 | inactive | inactive | inactive | inactive | inactive | inactive | – | – | – | – |
| CCN1CCCC1CNC(=O)c1cc(S(N)(=O)=O)ccc1OC (stereo not drawn) | inactive | inactive | inactive | inactive | – | inactive | inactive | inactive | inactive | inactive |
| NC(=O)c1ccc2[nH]ccc2c1 | inactive | inactive | inactive | inactive | – | inactive | inactive | – | – | inactive |
| NC(=O)c1cccc(N)c1 | inactive | inactive | inactive | inactive | – | inactive | inactive | inactive | inactive | inactive |
| COc1cc2ncnc(Nc3cccc(Cl)c3)c2cc1OC | inactive | inactive | inactive | inactive | – | inactive | – | 3.29 µM (active) | 2.62 µM (active) | inactive |
| Nc1nc(N)c2nc(CNc3ccc(C(=O)NC(CCC(=O)O)C(=O)O)cc3)cnc2n1 (stereo not drawn) | inactive | inactive | – | inactive | – | – | inactive | inactive | inactive | inactive |
| O=C(O)C1CCCN(CCC=C(c2ccccc2)c2ccccc2)C1 (stereo not drawn) | inactive | inactive | inactive | inactive | – | inactive | inactive | inactive | inactive | inactive |
| OCc1ccc(-c2nn(Cc3ccccc3)c3ccccc23)o1 | inactive | inactive | inactive | – | – | 39.8 µM (active) | – | inactive | inactive | inactive |
| N[C@@H](Cc1ccc(O)c(O)c1)C(=O)O | inactive | inactive | inactive | 29.9 µM (active) | 23.9 µM (active) | 31.6 µM (active) | inactive | – | – | 3.77 µM (active) |
| CC(C)NCC(O)c1ccc(NS(C)(=O)=O)cc1 (stereo not drawn) | inactive | – | inactive | inactive | – | inactive | inactive | – | inactive | inactive |
| CC(C)(C)NC(=O)[C@H]1CC[C@H]2[C@@H]3CC[C@H]4NC(=O)C=C[C@]4(C)[C@H]3CC[C@]12C | – | – | – | – | – | – | – | inactive | inactive | – |
| CCN(CC)CC#CCOC(=O)C(O)(c1ccccc1)C1CCCCC1 (stereo not drawn) | inactive | inactive | inactive | inactive | inactive | inactive | inactive | inactive | – | inactive |
| CCCCS(=N)(=O)CCC(N)C(=O)O (stereo not drawn) | inactive | inactive | inactive | inactive | inactive | inactive | inactive | inactive | 2.08 µM (active) | inactive |
| CC1=C(C(=O)O)N2C(=O)[C@@H](NC(=O)C(N)c3ccccc3)[C@H]2SC1 (stereo partly drawn) | inactive | inactive | inactive | inactive | – | inactive | inactive | inactive | inactive | inactive |
| Cc1ccc(S(=O)(=O)N[C@@H](Cc2ccccc2)C(=O)CCl)cc1 | inactive | inactive | inactive | 21.2 µM (active) | – | inactive | – | inactive | inactive | inactive |
| CC1CC2C3CCC4=CC(=O)C=C[C@]4(C)[C@@]3(F)[C@@H](O)C[C@]2(C)[C@@]1(O)C(=O)CO (stereo partly drawn) | inactive | inactive | inactive | inactive | – | inactive | – | – | – | inactive |
| CC(=O)[C@H]1CC[C@H]2[C@@H]3CCC4=CC(=O)CC[C@]4(C)[C@H]3CC[C@]12C | inactive | inactive | inactive | inactive | inactive | inactive | – | – | inactive | inactive |
